Source: PubChem BioAssay (NCATS)
Inconclusive results are not listed. Active and inactive are the calls of the source. Calls follow the shape of the dose curve; as a rule, active = well fitted cell-killing curve with a large enough effect; inconclusive = small, poorly fitted or top-dose-only effect; inactive = flat fitted curve, though single readings scatter. Non-standard residues stand in square brackets, D forms with d. Residues, ends and D or L forms follow the SMILES beside them. *: point of attachment. Nva = CCC[C@H](N)C(=O)O; Cbz = O=C(OCc1ccccc1)*

Test: qHTS of pediatric cancer cell lines to identify multiple opportunities for drug repurposing: Primary screen for BT-37 cells (AID 1347094)
Settings: BT-37 viability, CellTiter-Glo luminescence, 48 h; series mostly up to 57.3 µM
Text: Drug repurposing or repositioning has been offered as a strategy for drug development in oncology programs. This approach has special potential for childhood cancers and other rare or orphan diseases, where the expected return on new drug development has been a disincentive to pharmaceuticals. […] In this project we exploit the poly-pharmacology of drugs to discover new indications via phenotypic screening of a panel of 19 well-characterized cell lines derived from solid tumors seen in children and adolescents. The goal is to identify approved drugs with previously unrecognized anticancer properties that has the potential to reveal new mechanisms and biological processes involved in carcinogenesis or drug resistance. We employed a titration-based paradigm (quantitative high-throughput screening or qHTS), where all compounds were tested at multiple concentrations for their effect on cell viability. Concentration-response curves (CRCs) were derived directly from the primary screen, and both potency and efficacy values were used to identify compounds with robust bioactivity profiles. We screened the NIH Chemical Genomics Center (NCGC) Pharmaceutical Collection (NPC) and Mechanism Interrogation Plate (MIPE) small molecule collections of approved and investigational compounds against these cell lines; and measured metabolically active cells after 48 hours of compound treatment as a proxy for cell viability. […] Assay Submitter: Nathalia J. Martinez, National Center for Advancing Translational Sciences, National Institutes of Health, Rockville, MD, USA; email: natalia.martinez@nih.gov Shen, M et al. Quantitative high-throughput phenotypic screening of pediatric cancer cell lines identifies multiple opportunities for drug repurposing. Oncotarget 2017 Dec 19;9(4):4758-4772. PMID 29435139.
The cells were obtained from University of North Carolina (UNC), Pediatric Preclinical Testing Program (PPT), and Coriell Institute (CI). qHTS cell viability assay: Cells were assayed in growth media at a density of 500-1,000 cells/well. Five microliters of cells were dispensed into 1,536-well, white, solid-bottom, TC-treated plates (Greiner Bio One) using a multidrop dispenser and incubated at 37 degrees C, 5% CO2, under a humidified atmosphere for 5 hours. Twenty-three nanoliters of compounds and controls (neutral control DMSO or positive control bortezomib at final concentration of 2.3 µM) were subsequently transferred by Kalypsys pintool. For primary screens, the MIPE collection was tested at 11-point dilutions (final concentrations range from 0.78 nM to 46 µM) and the NPC collection at 8-point dilutions (final concentrations range from 0.59 nM to 46 µM). Compounds tested in follow-up screens were assayed at 11-point dilutions. Cells were incubated for 48 hours, followed by addition of 3 µL of CellTiter-Glo (Promega). After a 15 min incubation at room temperature, samples were analyzed for luminescence intensity using a ViewLux High-throughput CCD imager equipped with clear filters.
Potency is read from the fitted curve at half-maximal effect.

Structure (SMILES)	Potency
CC(C)(O)CC[C@@H](O)[C@](C)(O)[C@H]1CC[C@@]2(O)C3=CC(=O)[C@@H]4C[C@@H](O)[C@@H](O)C[C@]4(C)[C@@H]3CC[C@]12C	inactive
c1cc(N[C@@H]2CCNC2)nc(-c2cnc3ccc(-c4cn[nH]c4)cn23)c1	19.3 µM (active)
O=C(Nc1cccc(Nc2ncc(Br)c(NCCc3cnc[nH]3)n2)c1)N1CCCC1	21.7 µM (active)
CCC[C@@H](C=O)NC(=O)[C@H](CC(C)C)NC(=O)[C@H](CC(C)C)NC(=O)OCc1ccccc1 (Cbz-Leu-Leu-[Nva]-aldehyde)	1.22 µM (active)
O=c1[nH]c(=O)n([C@H]2C[C@@H](O)[C@@H](CO)O2)cc1C=CBr	inactive
CC(=O)O[C@]1(C(C)=O)CC[C@H]2[C@@H]3C=C(C)C4=CC(=O)CC[C@]4(C)[C@@H]3CC[C@@]21C	4.32 µM (active)
CC(=O)N[C@@H]1[C@H](O[C@@H]2c3ccc(c(Cl)c3)Oc3cc4cc(c3O[C@H]3O[C@H](CO)[C@@H](O)[C@H](O)[C@H]3NC(=O)CCCCCCCC(C)C)Oc3ccc(cc3Cl)C[C@H]3NC(=O)[C@H](N)c5ccc(O)c(c5)Oc5cc(O)cc(c5)[C@H](NC3=O)C(=O)N[C@H]4C(=O)N[C@H]3C(=O)N[C@@H]2C(=O)N[C@@H](C(=O)O)c2cc(O)cc(O[C@H]4O[C@H](CO)[C@@H](O)[C@H](O)[C@H]4O)c2-c2cc3ccc2O)O[C@H](CO)[C@@H](O)[C@@H]1O	inactive
Cn1c(Nc2ccc(C(F)(F)F)cc2)nc2cc(Oc3ccnc(-c4ncc(C(F)(F)F)[nH]4)c3)ccc21	2.43 µM (active)
CCc1c(O)cc(O)c(C(=O)c2ccc(OCCN3CCOCC3)c(OC)c2)c1CC(=O)N(CCOC)CCOC	1.09 µM (active)
CC(C)C[C@H](NC(=O)CNC(=O)c1cc(Cl)ccc1Cl)B1OC(=O)CC(CC(=O)O)(C(=O)O)O1 (stereo not given in full)	0.344 µM (active)
CCOC(=O)[C@@H](N)Cc1ccc(-c2cc(O[C@H](c3ccc(Cl)cc3-n3ccc(C)n3)C(F)(F)F)nc(N)n2)cc1	27.3 µM (active)
CC(=O)OC[C@@H]1O[C@@H](n2ccc(=O)[nH]c2=O)[C@H](OC(C)=O)[C@H]1OC(C)=O	inactive
O=C(Nc1cc2cc[nH]c2cn1)c1ccccc1	7.69 µM (active)
Cn1cc(C=CC(=O)c2cccc(F)c2)cc1C=CC(=O)NO	inactive
O=C(NC1CC1)c1cccc(-c2ccc3c(NC(=O)C4CC4)n[nH]c3c2)c1	3.43 µM (active)
Cc1onc(-c2ccccc2)c1C(=O)N[C@@H]1C(=O)N2[C@@H](C(=O)O)C(C)(C)S[C@@H]12	inactive
CC(C)NC[C@@H](C(=O)N1CCN(c2ncnc3c2[C@H](C)C[C@H]3O)CC1)c1ccc(Cl)cc1	4.32 µM (active)
CC(=O)NC(CS)C(=O)O (stereo not given)	inactive
CC[C@H](CC[C@@H](C)[C@H]1CC[C@H]2[C@@H]3CC=C4C[C@@H](O)CC[C@]4(C)[C@@H]3CC[C@]12C)C(C)C	inactive
CC(C)c1cc(C(C)C)c(CC(=O)NS(=O)(=O)Oc2c(C(C)C)cccc2C(C)C)c(C(C)C)c1	24.3 µM (active)

Structure (SMILES)	Potency
CC(=O)N1CCN(c2ccc(OCc3nn(C)c(C)c3-c3cccc4c(CCCOc5cccc6ccccc56)c(C(=O)O)n(Cc5cccnc5)c34)cc2)CC1	0.485 µM (active)
COc1ccc([C@@H]2CNC(=O)C2)cc1OC1CCCC1	27.3 µM (active)
COc1cc(O)c2c(c1)C1OC1C[C@H](O)[C@H](O)C(=O)C=CC[C@H](C)OC2=O (stereo not given in full)	19.3 µM (active)
C[C@@H](Oc1ccc2[nH]nc(C=Cc3cnn(CCO)c3)c2c1)c1c(Cl)cncc1Cl	24.3 µM (active)
CC(=O)ON=C1C(c2c(O)[nH]c3cc(Br)ccc23)=Nc2ccccc21	6.11 µM (active)
COc1cc(C)c(Sc2cnc(NC(=O)c3ccc(CNC(C)C(C)(C)C)cc3)s2)cc1C(=O)N1CCN(C(C)=O)CC1 (stereo not given)	7.69 µM (active)
CC[C@]12C=CCN3CC[C@@]4(c5cc([C@@]6(C(=O)OC)C[C@H]7C[C@@H](C(C)(F)F)CN(Cc8c6[nH]c6ccccc86)C7)c(OC)cc5N(C)[C@H]4[C@@](O)(C(=O)OC)[C@H]1OC(C)=O)[C@@H]32	0.0273 µM (active)
CN(CC(=O)N(Cc1ccc(C2CCCCC2)cc1)c1ccc(C(=O)O)c(O)c1)S(=O)(=O)c1c(F)c(F)c(F)c(F)c1F	17.2 µM (active)
C[C@H](NCc1ccc2c(c1)nc(NC(=O)c1ccc(-c3cn[nH]c3)s1)n2CCc1ccccc1)C(C)(C)C	1.37 µM (active)
CC(C=CC(=O)NO)=C[C@@H](C)C(=O)c1ccc(N(C)C)cc1	1.22 µM (active)
CS[C@H]1SC[C@@H]2C(=O)N(C)[C@H](C(C)C)C(=O)OC[C@H](NC(=O)c3cnc4ccccc4n3)C(=O)N[C@H](C)C(=O)N(C)[C@@H]1C(=O)N(C)[C@H](C(C)C)C(=O)OC[C@H](NC(=O)c1cnc3ccccc3n1)C(=O)N[C@H](C)C(=O)N2C	0.0017 µM (active)
OCCN1C[C@H](O)[C@@H](O)[C@H](O)[C@@H]1CO	19.3 µM (active)
NC1=N[C@H]2[C@H](CS[C@H]2CCCCC(=O)O)N1	inactive
CC(C)C[C@@H](C=O)NC(=O)[C@H](CC(C)C)NC(=O)[C@H](CC(C)C)NC(=O)OCc1ccccc1 (Cbz-Leu-Leu-Leu-aldehyde)	0.863 µM (active)
COC1=C(OC)C(=O)C(CC=C(C)CCC=C(C)CCC=C(C)CCC=C(C)CCC=C(C)CCC=C(C)CCC=C(C)CCC=C(C)CCC=C(C)CCC=C(C)C)=C(C)C1=O	inactive
NC(=O)Nc1sc(-c2ccc(F)cc2)cc1C(N)=O	0.685 µM (active)
O=C(Nc1nnc(-c2ccco2)o1)c1cc(-c2ccccc2)nc2ccccc12	27.3 µM (active)
O=C1CSC(=O)N1C(CCc1ccncc1)COc1ccc(-c2cccc([N+](=O)[O-])c2)cc1 (stereo not given)	15.3 µM (active)
COc1cc(C(=O)NC2CCN(C)CC2)ccc1Nc1ncc2c(n1)N(C1CCCC1)CCC(=O)N2C(C)C	2.43 µM (active)
COc1cc2ncnc(Nc3cccc(Br)c3)c2cc1OC	24.3 µM (active)
